This passage reports inhibition results from PubChem BioAssay AID449762 (Southern Research Specialized Biocontainment Screening …, 2010).

Each structure is given as a SMILES string. Out of some 330,000 compounds screened, about 1,900 (0.58%) were called active. About 4% were inconclusive and are not listed. Only a sample is shown. Results with a measured potency or affinity are listed apart. Values without a mark were called inactive. No stated cut-off is given here; in the data, inconclusive means inhibition above about 70% without an active follow-up result; inactive means below that.

The experiment can be described thus: M. tuberculosis growth inhibition, HTS (AID 449762).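 Further: bacterial growth assessed after seven days of incubation.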 To be noted: M. tuberculosis H37Rv growth inhibition, 7H9 media; at 25 µM; stronger effect = higher value.
For orientation: inhibition means the change of the read-out against control, counted positive when it falls. For `Clc1ccc(Cn2ncc3c(N4CCCC4)ncnc32)cc1`, the inhibition is 6.77%.

As to `Cc1ccc(Cn2ncc3c(N4CCN(Cc5ccc(Cl)cc5)CC4)ncnc32)cc1`, the inhibition was 35%.

On to `COc1ccc(NC(=O)c2c3c(nc4ccccc24)CCC3)cc1`, for which the inhibition was 2.33%.

With `CCCC(O)(CCC)C(=O)NN(C(=O)CCl)c1ccccc1`, the inhibition is 64.3%.

On to `CCC(O)(CC)C(=O)NN(C(=O)CCl)c1ccccc1`, for which the inhibition was 64.9%.

For `CC(C)(C)NC(=O)C1Cc2ccccc2CN1S(=O)(=O)c1ccc(F)cc1` (centres undefined), the inhibition was -4.99%.

As for `CC(C)Oc1cccc(C(=O)C2CCCN(Cc3cnc(N4CCOCC4)s3)C2)c1` (centres undefined), the inhibition is 0.96%.

Take `CCN(CC)CCN(C(=O)c1ccc(S(=O)(=O)N2CCCCC2)cc1)c1nc2cc3c(cc2s1)OCO3`: the inhibition was 1.42%.

Regarding `CCOC(=O)N1CCN(S(=O)(=O)c2ccc(C(=O)N(CCN(CC)CC)c3nc4ccc(C)cc4s3)cc2)CC1`, the inhibition was -2.86%.

With `CCN(CC)C(=O)N1CCC(NC(=O)c2ccc(C(C)(C)C)cc2)CC1`, the inhibition was 9.36%.

Turning to `Cc1cc(NC(=O)CSc2nc3ccccc3s2)no1`, the inhibition is 3.12%.

With `Cc1ccc(C=C2C(=O)c3ccccc3C2=O)o1`, the inhibition was -3.84%.

With `NS(=O)(=O)c1ccc(-c2ccc(/C=C3\C(=O)Nc4ccccc43)o2)cc1`, the inhibition is -2.7%.

For the compound `CC1CN(S(=O)(=O)c2cccc(C(=O)NCCCn3ccnc3)c2)CC(C)O1` (centres undefined), the inhibition was -14.2%.

For the compound `CCOC(=O)NC(=O)c1cn(N(C)c2ncc(C(F)(F)F)cc2Cl)c(=O)[nH]c1=O`, the inhibition is -2.39%.

On to `CC(OC(=O)c1ccco1)C(=O)Nc1ccc(Cl)cn1` (centres undefined), for which the inhibition is 0.78%.

`CC(OC(=O)c1cc[n+]([O-])cc1)C(=O)Nc1ccc(Cl)cn1` (centres undefined): the inhibition is -4.2%.

In the case of `COC(=O)c1sccc1-n1cccc1C(=O)C(=O)N1CCCC1`, the inhibition is 0.85%.

Take `CCOCc1cnc(C)nc1NCC(=O)c1c(C)[nH]c2ccc(OC)cc12`: the inhibition was -0.42%.

In the case of `COc1cc2c(C(=O)N3CCN(c4cccc(Cl)c4)CC3)cn(C)c(=O)c2cc1OC`, the inhibition is -1.4%.

On to `CCn1cc(C(=O)N2CCN(c3cccc(Cl)c3)CC2)c2cc(OC)c(OC)cc2c1=O`, for which the inhibition was -2.64%.

As for `O=C(O)CCC(=O)NNC(=O)CCC1CCCCC1`, the inhibition was 0.82%.

With `CCOC(=O)c1c(NC(=O)OC)sc(C(=O)N(CC)CC)c1C`, the inhibition was 10.1%.

On to `CCN(CC)C(=O)c1[nH]cnc1C(=O)NCc1ccc(CNC(=O)OC(C)(C)C)cc1`, for which the inhibition was -4.15%.

`Cc1oc2nc(SCC(=O)NC3CCCCC3)nc(N)c2c1C`: the inhibition is 3.18%.

For `COc1cccc(CC2(CO)CCCN(Cc3ccc(C)s3)C2)c1` (centres undefined), the inhibition is 1.24%.

Turning to `COc1cccc(CC2(CO)CCCN(Cc3cc4ccccc4[nH]3)C2)c1` (centres undefined), the inhibition is 10.5%.

On to `COc1ccccc1CCNC(=O)CCSc1nc(-c2ccco2)cc(C(F)(F)F)n1`, for which the inhibition is -1.55%.

For the compound `CCCN=Cc1sc2ccc(OCC)cc2c1O`, the inhibition is -4.1%.

With `Cc1cccc(NC(=O)/C(C#N)=C\c2cccnc2)c1`, the inhibition was -10.8%.

Consider `COc1cc2nc(CN3CC=C(c4ccccc4)CC3)[nH]c(=O)c2cc1OC`, for which the inhibition was 3.16%.

As for `NC(=O)C1CCN(Cc2nc3cc(C(F)(F)F)ccc3c(=O)[nH]2)CC1`, the inhibition was 2.7%.

As to `COc1ccc(CCNC(=O)CCNS(=O)(=O)c2cccc3nonc23)cc1OC`, the inhibition was 2.46%.

As for `COC(=O)/C=C1/S/C(=N/NC(=O)c2ccccc2)NC1=O`, the inhibition was -1.82%.

In the case of `O=C(CN1CCCCC1)N/N=C/c1ccccc1OCc1ccccc1`, the inhibition is -1.99%.

As for `Cn1c(=O)c2c(ncn2CC(=O)Nc2ccccc2Sc2ccccc2)n(C)c1=O`, the inhibition is -2.88%.

`CN(C)C(=O)c1cc(C(=O)c2ccc(F)cc2C(F)(F)F)c[nH]1`: the inhibition was -3.23%.

Take `c1ccc(-n2nnnc2SCCCSc2nc3ccccc3s2)cc1`: the inhibition was -4.17%.

As for `CCSc1nnnn1-c1ccccc1`, the inhibition is 3.88%.

Consider `N#Cc1ccccc1OCC(=O)N1CCc2ccccc2C1`, for which the inhibition was -4.88%.

Turning to `Cc1ccc(-c2nnc(NCc3nc4ccccc4[nH]3)c3ccccc23)cc1S(=O)(=O)N1CCOCC1`, the inhibition was 63.7%.

As for `Cc1nc(-c2ccccc2)sc1C(=O)CSc1ccc(Cl)cc1`, the inhibition is -5.11%.

As for `c1ccc2c(c1)OCc1cn[nH]c1-2`, the inhibition is -2.59%.

Turning to `Cc1ccc(/C=C/c2nnc(-c3ccccc3)o2)cc1`, the inhibition is -11.8%.

`CCOC(=O)CSc1[nH]c2cc(OC)ccc2c1[N+](=O)[O-]`: the inhibition was 6.24%.

Consider `COC(=O)CSc1[nH]c2ccccc2c1[N+](=O)[O-]`, for which the inhibition was -2.39%.

For the compound `CN(C)CCOc1ccc2ccccc2c1`, the inhibition is 2.98%.

Turning to `CN(C)CCOc1ccc(C(C)(C)c2ccccc2)cc1`, the inhibition was -3.02%.

For the compound `COc1ccccc1NC(=O)Nc1ccc(F)c(F)c1`, the inhibition is 0.47%.

Turning to `CCc1nnc(NS(=O)(=O)c2ccc(N/C=C/C(=O)c3ccc(OC)cc3)cc2)s1`, the inhibition was 4.48%.

Consider `CCc1nnc(NS(=O)(=O)c2ccc(N/C=C\C(=O)c3ccc4ccccc4c3)cc2)s1`, for which the inhibition was -6.64%.

Consider `Cn1c(=O)c2c(SCC(=O)Nc3nccs3)nc(C3CC3)nc2n(C)c1=O`, for which the inhibition was -1.82%.

Regarding `Cc1ccc(C2=NS(=O)(=O)N(C)C(C(=O)Nc3cc(C)n(CC(=O)N4CCCCC4)n3)=C2)cc1`, the inhibition was -4.07%.

In the case of `Cc1cccc(N=C2C(=O)Nc3c(Cl)cccc32)c1`, the inhibition was 6.57%.

Regarding `Cc1ccccc1NC(=O)CSc1nc2ccccc2c2nc(CCn3cncc3C)nn12`, the inhibition is 6.6%.

For the compound `Cc1ccc(NC(=O)CSc2nc3ccccc3c3nc(CCn4cncc4C)nn23)c(C)c1`, the inhibition was 9.55%.

`O=C(NCc1ccc2c(c1)OCO2)c1ccc(C2SCC(=O)N2Cc2ccco2)cc1` (centres undefined): the inhibition was -7.71%.

For the compound `COc1ccc(C(=O)NCc2ccc3c(c2)OCO3)cc1`, the inhibition was -0.3%.

For the compound `COc1cc2c(cc1NC(=O)CN1CCN(S(=O)(=O)c3ccc(C)cc3)CC1)oc1ccccc12`, the inhibition was -6.72%.
